# The panel holds about 83,000 compounds, 20% with a hit somewhere; the sample as a whole holds those more often.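 Negative percent growth values reflect cell death: -40 means 40% of the cells present at the start died, and -100 means all died.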 Values without a mark were called inactive. Calls of active or inactive are those of the source. How the source made its calls: active means growth percent below 10; inactive means the rest.
# Tests used:
# Test in all cases: NCI-60 one-dose screen, 48 h (100 = growth as untreated, 0 = no growth, -100 = all killed)
# Details in all cases: 10 µM unless noted
# [1] = test system: SK-MEL-2 melanoma
# [2] = test system: EKVX NSCLC
# [3] = test system: SN12C renal
# [4] = test system: TK-10 renal
# [5] = test system: ACHN renal
# [6] = test system: CAKI-1 renal
# [7] = test system: A498 renal
# [8] = test system: CCRF-CEM leukemia
# [9] = test system: MOLT-4 leukemia
# [10] = test system: UO-31 renal
SMILES,growth [1],growth [2],growth [3],growth [4],growth [5],growth [6],growth [7],growth [8],growth [9],growth [10]
COc1cc(/C=C/C(=O)c2c(C)n([O-])c3ccccc3[n+]2=O)cc(OC)c1OC,36.8%,35.5%,54.6%,87.9%,76.6%,26.3%,69.7%,-51.2% (active),-64.5% (active),–
COc1ccc2c(c1)sc1nc(-c3ccc(N(C)C)cc3)cn12,88.6%,101%,123%,132%,135%,86.2%,111%,71.2%,76.7%,–
COc1ccc2c(c1)sc1nc(-c3ccc(Br)cc3)cn12,106%,113%,104%,133%,110%,96.4%,84.4%,109%,104%,–
N#CC(C#N)C(C#N)C#N,109%,99.7%,99.9%,–,107%,–,–,105%,96.4%,89.1%
OC(c1cc(-c2cccc(Cl)c2)nc2ccccc12)C1CCCCN1 (stereo not drawn),-92% (active),47.3%,-5.08% (active),-63.2% (active),-0.726% (active),-36.5% (active),56.3%,-8.29% (active),-30.6% (active),–
CCNCCCn1c2c(c3ccc(F)cc3c1=O)C(=O)c1cc(OC)cnc1-2,-3.1% (active),-14.4% (active),1.58% (active),–,-47.5% (active),–,-91.2% (active),1.07% (active),-15.6% (active),-90.7% (active)
Cc1n(Cc2ccc3ccccc3c2)c2ccccc2[n+]1Cc1ccc2ccccc2c1,-74.6% (active),9.57% (active),-44.2% (active),–,25.3%,–,-11.5% (active),-45.1% (active),-54.7% (active),30.7%
COc1cnc2c(c1)C(=O)c1c-2n(CCCN2CCOCC2)c(=O)c2cc(F)ccc12,21.4%,17.7%,12.4%,–,-66.9% (active),–,-24% (active),1.77% (active),-18.5% (active),-47.2% (active)
CN(C)c1ccc(-c2nc3ncc(Br)cc3o2)cc1,92.1%,78.4%,98.2%,140%,99.9%,109%,79.8%,77.1%,81%,–
[N-]=[N+]=NCc1cccc(/C(O)=C/C(=O)C(=O)O)c1,72.8%,120%,90.4%,107%,107%,131%,108%,75.2%,-100% (active),–
CC(C)N(Cc1ccccc1)c1c(S)ssc1=S,7.27% (active),5.44% (active),11%,37.1%,5.95% (active),-2.48% (active),-7.36% (active),-81.6% (active),0.0865% (active),–
Cc1cnc2nc(-c3ccc(N(C)C)cc3)cn2c1,101%,91.7%,103%,97.6%,112%,108%,107%,83.3%,91.9%,–
CNCCCn1c2c(c3ccc(F)cc3c1=O)C(=O)c1cc(OC)cnc1-2,-9.66% (active),-13.2% (active),6.91% (active),–,-57.2% (active),–,-87.6% (active),1.24% (active),-19.8% (active),-89.3% (active)
CCOC(=O)/C=C1/SC(=Nc2ccc(C#N)cc2)N(Cc2ccco2)C1=O,78.5%,74%,52.5%,–,-78.6% (active),–,87%,0.581% (active),-6.94% (active),31.6%
O=C(NCCCl)NCCN1c2nc3ccccc3cc2Sc2cc3ccccc3nc21,40.5%,54.7%,67.3%,99.2%,64.8%,248%,80.3%,20.5%,-9.47% (active),–
CCOC(=O)C(Br)=P(c1ccccc1)(c1ccccc1)c1ccccc1,98.8%,103%,101%,117%,104%,82.9%,109%,-40.7% (active),99.6%,–
C[C@H](C(=O)N[C@@H](Cc1ccc(-c2ccccc2)cc1)C(=O)NC1CC(C)(C)N(C)C(C)(C)C1)c1ccc(-c2ccccc2)c(F)c1,-70.9% (active),-47.8% (active),-59.2% (active),–,-87.8% (active),–,–,-45.9% (active),-60.9% (active),-80.9% (active)
OCc1n(Cc2ccc3ccccc3c2)cc[n+]1Cc1ccc2ccccc2c1,67.7%,83.3%,41.7%,–,109%,–,72.7%,34.2%,47.5%,83.5%
C[C@H](C(=O)N[C@@H](Cc1ccc(-c2ccccc2)cc1)C(=O)NC1CC(C)(C)NC(C)(C)C1)c1ccc(-c2ccccc2)c(F)c1,-54.9% (active),-7.01% (active),-50.7% (active),–,-86.9% (active),–,-4.66% (active),-20.9% (active),-42.4% (active),-85.5% (active)
CCOc1cc(/C=C/C(=O)CC(=O)/C=C/c2ccc(OC(=O)CNCCN(CC)CC)c(OCC)c2)ccc1OC(=O)CNCCN(CC)CC,4.43% (active),-38.1% (active),-9.33% (active),7.64% (active),-88.4% (active),-30.9% (active),-26.8% (active),4.21% (active),-23.4% (active),–
C[C@@H]1[C@H]2[C@H](C=C3[C@@H]4CC[C@H]5Cc6nc7c(nc6C[C@]5(C)[C@H]4C[C@@H](O)[C@@]32C)C[C@@H]2CC[C@H]3C4=C[C@@H]5O[C@@]6(CC[C@](C)(CO)O6)[C@@H](C)[C@@]5(O)[C@@]4(C)[C@H](O)C[C@@H]3[C@@]2(C)C7)O[C@]12CCC(C)(C)O2,30.8%,21.8%,67.9%,–,42.5%,–,-72.6% (active),2.79% (active),-21.1% (active),-6.3% (active)
Nc1ccccc1C#Cc1ccccc1C#Cc1ccc(OCCCCCCOc2ccc(C#Cc3ccccc3C#Cc3ccccc3N)cc2)cc1,103%,89.3%,99.4%,141%,102%,91.6%,116%,-59.7% (active),103%,–
COc1cnc2c(c1)C(=O)c1c-2n(CCCNC(C)C)c(=O)c2cc(F)ccc12,-5.42% (active),-20.8% (active),-4.41% (active),–,-69.4% (active),–,-89% (active),-1.1% (active),-22.9% (active),-89.9% (active)
COc1ccc2nc(-c3ccc(Cl)cc3)cc(-c3nnc(SCC(=O)Nc4ccc(C(C)=O)cc4)n3-c3ccccc3)c2c1,91.5%,101%,114%,–,108%,–,100%,108%,83%,84.4%
Cc1cc2c(cc1C)[n+](Cc1ccc3ccccc3n1)cn2Cc1ccc2ccccc2n1,-32% (active),39.6%,15.2%,–,56.5%,–,17.1%,15.1%,7.97% (active),53.2%
CCCCCN(CCCCC)CCCNc1c2c(nc3ccc(Cl)cc13)CCCC2,13.4%,50.7%,49.9%,31.5%,40.8%,26.6%,38.4%,27%,27.8%,–
COc1cnc2c(c1)C(=O)c1c-2n(CCCN2CCCC2)c(=O)c2cc(F)ccc12,23.1%,4.91% (active),9.02% (active),–,-67.7% (active),–,-92.8% (active),0.937% (active),-19.5% (active),-96.2% (active)
CN(C)CCC(=O)Nc1ccc(-n2cc(-c3cccc(NC(=S)Nc4cccc(-c5cn(-c6ccc(NC(=O)CCN(C)C)cc6)nn5)c4)c3)nn2)cc1,91.6%,101%,91.4%,142%,117%,130%,108%,48.4%,47.2%,–
CC(=O)OCC(=O)[C@@]1(O)CC[C@H]2[C@@H]3CCC4=CC(=O)CC[C@]4(C)[C@@]3(F)[C@@H](O)C[C@@]21C,104%,88.8%,84.2%,99.2%,98.5%,115%,103%,71.7%,90.2%,–
COc1cnc2c(c1)C(=O)c1c-2n(CCCN2CCNCC2)c(=O)c2cc(F)ccc12,-17.1% (active),18.7%,7.67% (active),–,-78.1% (active),–,-25.7% (active),-1.3% (active),-16.2% (active),-50.1% (active)
